Source: PubChem BioAssay (NCATS)
“And” between values parts separate entries of the source, which are not always exact repeats. Equal entries are not always repeated. Records with an inconclusive call do not appear. More than one record can exist for a structure, and the calls need not agree. The source made the active and inactive calls. Unless noted, calls follow the shape of the full dose curve.

Legend:
[1] = target: Cytochrome P450 1A2 (Homo sapiens) (UniProt P05177); assay: p450-cyp1a2 (AID 410); also: potency is read from the fitted curve at half-maximal effect;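 as to activity change, negative = inhibition: -100% = full effect of reference inhibitor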
Chain of Cytochrome P450 1A2 (Homo sapiens) (P05177 whole entry, looked up): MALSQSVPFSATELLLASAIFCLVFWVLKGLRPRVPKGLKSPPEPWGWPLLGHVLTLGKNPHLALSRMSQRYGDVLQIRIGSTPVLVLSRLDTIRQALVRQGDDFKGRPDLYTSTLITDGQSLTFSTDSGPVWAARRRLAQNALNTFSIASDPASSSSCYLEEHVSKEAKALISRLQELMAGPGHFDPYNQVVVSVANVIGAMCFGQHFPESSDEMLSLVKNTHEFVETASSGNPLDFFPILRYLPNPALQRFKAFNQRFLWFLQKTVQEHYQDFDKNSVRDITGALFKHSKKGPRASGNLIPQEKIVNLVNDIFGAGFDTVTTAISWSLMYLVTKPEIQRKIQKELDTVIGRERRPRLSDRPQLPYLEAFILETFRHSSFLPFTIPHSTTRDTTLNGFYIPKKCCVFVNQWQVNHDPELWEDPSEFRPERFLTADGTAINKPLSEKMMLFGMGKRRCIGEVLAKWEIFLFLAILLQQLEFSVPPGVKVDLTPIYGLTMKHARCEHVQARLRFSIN
Method in brief: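 Luminescent readout of luciferin formed from Luciferin-ME by human CYP1A2; data normalized against complete inhibition by 57 uM furafylline. Enzyme 20nM, substrate 100uM at Km, 100mM KPO4 buffer, 60 min reaction at room temperature.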

[2] = NFAT Signaling Pathway (AID 444; active = well fitted curve in either direction with a large enough effect, not every such curve was filed as active;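 also: carbachol stimulus at about its EC50 of 1 µM final; % is scaled to controls: 0 for no effect and ±100 for the full control effect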); settings: Jurkat NFAT-bla M1, carbachol, beta-lactamase ratio, 5 h
Method in brief: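 Jurkat cells carrying an NFAT-driven β-lactamase reporter and co-transfected muscarinic M1 receptor were treated with compound plus carbachol (1 uM final, an EC50 level) for 5 h at 37 °C. CCF4 loading followed for 1 h at RT; 460/530 nm ratio gave %activity.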

[3] = target: Glucocorticoid receptor (Homo sapiens) (UniProt P04150); assay: GR-GFP Redistribution (AID 450;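 active = compounds whose dose series gives a full or clear partial fitted curve of increased nuclear translocation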; also: potency is read from the fitted curve at half-maximal effect); settings: U2OS GR-GFP nuclear translocation, laser cytometry, 2 h
Chain of Glucocorticoid receptor (Homo sapiens) (P04150 whole entry, looked up, the tested form may be a part): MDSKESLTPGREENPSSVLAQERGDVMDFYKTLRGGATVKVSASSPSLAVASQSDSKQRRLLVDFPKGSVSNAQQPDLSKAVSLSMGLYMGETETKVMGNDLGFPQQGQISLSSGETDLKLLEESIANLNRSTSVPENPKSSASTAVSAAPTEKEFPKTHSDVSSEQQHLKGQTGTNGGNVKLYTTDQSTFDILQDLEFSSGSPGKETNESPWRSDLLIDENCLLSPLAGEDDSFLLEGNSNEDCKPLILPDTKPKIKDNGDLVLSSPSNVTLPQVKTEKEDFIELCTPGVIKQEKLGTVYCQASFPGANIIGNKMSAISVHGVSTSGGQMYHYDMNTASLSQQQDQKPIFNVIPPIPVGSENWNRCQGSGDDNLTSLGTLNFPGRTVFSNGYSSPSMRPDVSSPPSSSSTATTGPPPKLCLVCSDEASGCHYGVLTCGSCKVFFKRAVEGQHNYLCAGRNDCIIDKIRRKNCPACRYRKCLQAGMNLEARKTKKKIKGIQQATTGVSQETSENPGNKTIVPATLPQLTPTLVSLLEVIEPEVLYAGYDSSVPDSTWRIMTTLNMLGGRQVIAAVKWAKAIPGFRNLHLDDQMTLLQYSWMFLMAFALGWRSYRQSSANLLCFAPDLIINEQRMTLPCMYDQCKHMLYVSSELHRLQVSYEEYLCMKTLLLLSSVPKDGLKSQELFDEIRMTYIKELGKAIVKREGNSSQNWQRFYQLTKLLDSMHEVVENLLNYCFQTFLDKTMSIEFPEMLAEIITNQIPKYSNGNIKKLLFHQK

[4] = target: Glucocorticoid receptor (Homo sapiens) (UniProt P04150); assay: GR-EFC Redistribution (AID 451); settings: CHO-K1 GR-EFC translocation, beta-gal luminescence, 2 h; also: potency is read from the fitted curve at half-maximal effect
Method in brief: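 CHO-K1 cells stably expressing nuclear-localized β-gal enzyme acceptor and GR fused C-terminally to the enzyme donor fragment; ligand-driven nuclear translocation restores β-gal by complementation. Compounds titrated up to 46 uM final, 2 h at 37 °C; luminescence read.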

[5] = Stat Signaling Pathway (AID 446; active = well fitted curve in either direction with a large enough effect, not every such curve was filed as active;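 also: ME-180 cervical cancer cells given 40 pM IL-6 alongside compound; SIE-controlled beta-lactamase reporter measured as 460/530 nm FRET emission ratio; % is scaled to controls: 0 for no effect and ±100 for the full control effect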); settings: ME-180 SIE beta-lactamase reporter, IL-6 stimulated, 5 h
Method in brief: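 ME-180 SIE-bla cells; overnight plating; cpd + IL-6 40 pM, 5 h, 37 C; LiveBLAzer 2.5 h RT; 460/530 nm emission ratio. Normalized to 300 pM IL-6 and 125 nM JAK inhibitor controls.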

[6] = target: Mitogen-activated protein kinase 10 (Mus musculus) (UniProt Q61831); assay: JNK3 AlphaScreen Assay (AID 530; active = well fitted curve in either direction with a large enough effect, not every such curve was filed as active;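 also: kinase came from lysate of stimulated human HepG2 cells; signal reports phosphorylation of biotinylated GST-cJun 1-79 at Ser73 with 10 µM ATP; % is scaled to controls: 0 for no effect and ±100 for the full control effect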)
Method in brief: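 Inhibitors reduce antibody binding to phosphorylated biotin-cJun, lowering AlphaScreen luminescence. Lysates from HepG2 cells pre-activated by IL-1beta plus TNF-alpha supplied JNK3; compounds were titrated.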

[7] = Cell Viability - BJ (AID 421); settings: BJ fibroblast viability, qHTS;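 also: potency is read from the fitted curve at half-maximal effect; cells exposed to compound for 40 hours at 37 °C before readout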
Method in brief: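 Luminescent ATP signal (CellTiter-Glo, 20 min at room temperature) served as the read-out of viable BJ cells after 40 hours of compound treatment. Responses were scaled between DMSO and 100 uM tamoxifen, and AC50 values were obtained by Hill modeling.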

[8] = Cell Viability - Jurkat (AID 426;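 active = dose-dependent loss of cell ATP signal giving a full or clear fitted curve, ranked by lower potency value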; also: potency is read from the fitted curve at half-maximal effect); settings: qHTS
Method in brief: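 qHTS, 1536-well; Jurkat E6-1, 5000 cells/well, complete medium; cpd 40 hr, 37 °C; CellTiter-Glo 20 min RT; luminescence. AC50 by Hill fit.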

[9] = Cell Viability - Hek293 (AID 427;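 active = compounds whose dose-response curve shows a full or clear partial loss of cell viability, called from curve shape rather than a numeric limit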;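 also: potency is read from the fitted curve at half-maximal effect; cells exposed to compound for 40 hours at 37 °C before reading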); settings: qHTS
Method in brief: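 Luminescent ATP read-out (CellTiter-Glo, 20 min RT) after 40 hr compound exposure at 37 °C in complete medium. Signal normalized to DMSO (basal) and 100 uM tamoxifen (100% inhibition); concentration-response fitted with the standard Hill equation to give AC50.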

[10] = Cell Viability - HepG2 (AID 433); settings: qHTS;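 also: potency is read from the fitted curve at half-maximal effect; potency for ATP loss meaning cytotoxicity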
Method in brief: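 HepG2 cells, 1500 per well, treated 40 hr at 37 °C in complete medium; viability from intracellular ATP by CellTiter-Glo luminescence. Normalized to DMSO and 100 uM tamoxifen; AC50 from Hill fit of qHTS concentration-response.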

[11] = Cell Viability - MRC5 (AID 434); settings: MRC5 lung fibroblast viability, qHTS;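 also: potency is read from the fitted curve at half-maximal effect; potency reflects cytotoxicity seen as loss of intracellular ATP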
Method in brief: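 MRC5 normal human lung fibroblasts (1500/well) were treated with compounds for 40 hr at 37 °C in complete medium, and viable cells were measured as intracellular ATP by CellTiter-Glo luminescence. AC50 came from Hill fits, normalized to DMSO and 100 uM tamoxifen.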

[12] = Cell Viability - SK-N-SH (AID 435); settings: SK-N-SH neuroblastoma cell viability qHTS;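 also: potency is read from the fitted curve at half-maximal effect; compound exposure lasted 40 h at 37 °C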
Method in brief: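 SK-N-SH neuroblastoma cells (1500/well) treated 40 h at 37 °C in complete medium; viability read as cellular ATP by CellTiter-Glo luminescence. Normalized to DMSO and 100 uM tamoxifen; AC50 from Hill fits of qHTS concentration-response.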

[13] = Cell Viability - N2a (AID 540; active = well fitted curve in the direction sought with a large enough effect; an effect the other way counts as inactive or inconclusive;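 also: plate controls were DMSO alone for no effect and tamoxifen control for full effect; nearly all actives have a fitted effect of over 45% in size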)
Method in brief: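 Luminescent ATP signal (CellTiter-Glo, 20 min at room temperature) served as the viability read-out after N2a cells were treated with compounds for 40 hours at 37 °C. Concentration-response data were fitted to the Hill equation for AC50.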

[14] = Cell Viability - NIH 3T3 (AID 541; active = well fitted curve in the direction sought with a large enough effect; an effect the other way counts as inactive or inconclusive;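 also: plate controls were DMSO alone for no effect and tamoxifen positive control for full effect; nearly all actives have a fitted effect of over 25% in size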)
Method in brief: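 Luminescent ATP signal (CellTiter-Glo) served as the viability read-out after NIH 3T3 cells were exposed to compounds over a concentration range for 40 hr at 37 °C. Hill-equation modelling of concentration-response data gave AC50.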

[15] = Cell Viability - HUV-EC-C (AID 542; active = well fitted curve in the direction sought with a large enough effect; an effect the other way counts as inactive or inconclusive; also: % is scaled to controls: 0 for no effect and ±100 for the full control effect; nearly all actives have a fitted effect of over 35% in size)
Method in brief: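 qHTS cytotoxicity: HUV-EC-C, 1000 cells/well, 5 hr settle, compound 40 hr 37 °C, CellTiter-Glo, luminescence. AC50 via Hill equation.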

[16] = Cell Viability - H-4-II-E (AID 543; active = well fitted curve in the direction sought with a large enough effect; an effect the other way counts as inactive or inconclusive; also: % is scaled to controls: 0 for no effect and ±100 for the full control effect; nearly all actives have a fitted effect of over 35% in size)
Method in brief: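 Luminescent ATP signal (CellTiter-Glo) served as the viability read-out, with cytotoxicity seen as a concentration-dependent ATP drop. Cells were treated for 40 hours in complete medium. AC50 values derive from Hill-equation modelling.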

[17] = Cell Viability - SH-SY5Y (AID 544; active = well fitted curve in the direction sought with a large enough effect; an effect the other way counts as inactive or inconclusive;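 also: 0% = DMSO alone and -100% = 100 µM tamoxifen; nearly all actives have a fitted effect of over 55% in size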)
Method in brief: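 Luminescent ATP read-out (CellTiter-Glo) measures loss of viable SH-SY5Y neuroblastoma cells after 40 hr compound exposure at 37 °C. AC50 values derive from standard Hill modelling of qHTS concentration-response data.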

[18] = Cell Viability - Renal Proximal Tubule (AID 545; active = well fitted curve in the direction sought with a large enough effect; an effect the other way counts as inactive or inconclusive;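 also: 0% = DMSO only and -100% = 100 µM tamoxifen; nearly all actives have a fitted effect of over 40% in size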)
Method in brief: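 Rat renal proximal tubule primary cells, 1000/well, exposed to compounds for 40 hr at 37 °C in complete medium; cellular ATP read by CellTiter-Glo luminescence. AC50 from concentration-response fitted with standard Hill equation.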

[19] = at 38 µM (top of the series) unless noted

CNCCNS(=O)(=O)c1cccc2cnccc12
inactive: Potency [1] | activity change, negative = inhibition [2, 19] -11.3% | Potency [3] > 46 µM | Potency [4] > 46 µM

CCCCCCCC/C=C\CCCCCCCC(=O)NCCc1ccc(O)c(O)c1
active: Potency [1] 20 µM
inactive: activity, negative = inhibition [5, 19] 0.267% | Potency [3] > 46 µM | Potency [4] > 46 µM

CC[C@H](NC(=O)c1c(C)c(-c2ccccc2)nc2ccccc12)c1ccccc1
inactive: activity change, negative = inhibition [2, 19] 2.54% | Potency [4] > 46 µM | outcome [6]
inactive and 7.94 µM (active): Potency [1]

Nc1nc2[nH]c(=O)cnc2c(=O)[nH]1
inactive: Potency [1] | activity change, negative = inhibition [2, 19] -5.45% | activity, negative = inhibition [5, 19] 29.5% | Potency [3] > 46 µM | Potency [4] > 46 µM | outcome [6]

CCCn1c(=O)c2[nH]c(C3CCCC3)nc2n(CCC)c1=O
inactive: activity change, negative = inhibition ([2]; at 17.2 µM (top of the series)) 11.5% | activity change, negative = inhibition ([2]; at 38 µM (top of the series)) -0.836% | activity, negative = inhibition ([5]; at 17.2 µM (top of the series)) -4.29% | activity, negative = inhibition ([5]; at 38 µM (top of the series)) -11.4% | Potency [4] > 46 µM | outcome [6]
active: Potency [1] 1.26 µM and 251 nM

N=C(N)c1ccc(N)cc1
inactive: Potency [1] | activity change, negative = inhibition [2, 19] 5.12% | activity, negative = inhibition [5, 19] -11.4% | Potency [4] > 46 µM | outcome [6]

C=CC[C@H](N)C(=O)O
inactive: Potency [1] | activity, negative = inhibition [5, 19] 7.83% | Potency [3] > 46 µM | Potency [4] > 46 µM | outcome [6]

CC(=O)N[C@@H](Cc1c[nH]c2ccccc12)C(=O)OCc1cc(C(F)(F)F)cc(C(F)(F)F)c1
active: Potency [1] 31.6 µM
inactive: activity change, negative = inhibition [2, 19] 19.5% | activity, negative = inhibition [5, 19] 1.93% | Potency [3] > 46 µM | Potency [4] > 46 µM | outcome [6]

CCCCCCCCCCCCCCC[C@H](O)[C@H](N)CO
inactive: Potency [1] | activity change, negative = inhibition [2, 19] 0.212% | Potency [3] > 46 µM | Potency [4] > 46 µM | outcome [6]

NC(=O)c1ccccc1
inactive: Potency [1] | Potency [7] > 92 µM | Potency [8] > 92 µM | Potency [9] > 92 µM | Potency [10] > 92 µM | Potency [11] > 92 µM | Potency [12] > 92 µM | activity change, negative = inhibition [2, 19] 20.6% | activity, negative = inhibition [5, 19] -35.6% | Potency [3] > 46 µM | Potency [4] > 46 µM | outcome [6] | outcome [13] | outcome [14] | outcome [15] | outcome [16] | outcome [17] | outcome [18]

O=C(O)c1ccccc1Nc1ccccc1
active: Potency [1] 15.8 µM
inactive: activity change, negative = inhibition [2, 19] 6% | activity, negative = inhibition [5, 19] -15.6% | Potency [3] > 46 µM | Potency [4] > 46 µM

O=S(=O)(c1cccc2c(Cl)cccc12)N1CCCNCC1
inactive: activity change, negative = inhibition [2, 19] 3.5% | activity, negative = inhibition [5, 19] -1.55% | Potency [3] > 46 µM | Potency [4] > 46 µM | outcome [6]
active: Potency [1] 15.8 µM

CNC(=O)c1cc2c(cn1)[nH]c1ccccc12
active: Potency [1] 794 nM and 50.1 nM
inactive: activity, negative = inhibition [5, 19] 31.1% | Potency [3] > 46 µM | Potency [4] > 46 µM | outcome [6]

Cc1nc(N=Nc2ccc(S(=O)(=O)O)cc2S(=O)(=O)O)c(COP(=O)(O)O)c(C=O)c1O
inactive: Potency [1] | activity change, negative = inhibition [2, 19] 2.46% | activity, negative = inhibition [5, 19] 5.69% | Potency [3] > 46 µM | Potency [4] > 46 µM | outcome [6]
